The values that follow come from PubChem BioAssay AID1481 (The Scripps Research Institute Molecular Screening Center, 2009).

The structures appear in SMILES notation. Where “and” joins values, the source holds several entries; their conditions need not be identical. Identical values can stand only once. Hit rate of the full screen: of about 220,000 compounds, about 920 (0.42%) were called active. No stated cut-off is given here; in the data, active means inhibition above about 15%; inactive means the rest. This excerpt belongs to a sample that is enriched for actives. More than one record can exist for a structure, and the calls need not agree.

This experiment deals with Transitional endoplasmic reticulum ATPase (Homo sapiens) (UniProt P55072). Description: inhibitors of human p97 ATPase, primary screen, biochemical (AID 1481).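 Further: 0% = DMSO vehicle and 100% = wells lacking enzyme.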 The settings on record: recombinant p97 ATPase, Kinase-Glo ATP luminescence, 3 h; at 8 µM; stronger effect = higher value.
Chain of Transitional endoplasmic reticulum ATPase (Homo sapiens) (P55072 whole entry, looked up): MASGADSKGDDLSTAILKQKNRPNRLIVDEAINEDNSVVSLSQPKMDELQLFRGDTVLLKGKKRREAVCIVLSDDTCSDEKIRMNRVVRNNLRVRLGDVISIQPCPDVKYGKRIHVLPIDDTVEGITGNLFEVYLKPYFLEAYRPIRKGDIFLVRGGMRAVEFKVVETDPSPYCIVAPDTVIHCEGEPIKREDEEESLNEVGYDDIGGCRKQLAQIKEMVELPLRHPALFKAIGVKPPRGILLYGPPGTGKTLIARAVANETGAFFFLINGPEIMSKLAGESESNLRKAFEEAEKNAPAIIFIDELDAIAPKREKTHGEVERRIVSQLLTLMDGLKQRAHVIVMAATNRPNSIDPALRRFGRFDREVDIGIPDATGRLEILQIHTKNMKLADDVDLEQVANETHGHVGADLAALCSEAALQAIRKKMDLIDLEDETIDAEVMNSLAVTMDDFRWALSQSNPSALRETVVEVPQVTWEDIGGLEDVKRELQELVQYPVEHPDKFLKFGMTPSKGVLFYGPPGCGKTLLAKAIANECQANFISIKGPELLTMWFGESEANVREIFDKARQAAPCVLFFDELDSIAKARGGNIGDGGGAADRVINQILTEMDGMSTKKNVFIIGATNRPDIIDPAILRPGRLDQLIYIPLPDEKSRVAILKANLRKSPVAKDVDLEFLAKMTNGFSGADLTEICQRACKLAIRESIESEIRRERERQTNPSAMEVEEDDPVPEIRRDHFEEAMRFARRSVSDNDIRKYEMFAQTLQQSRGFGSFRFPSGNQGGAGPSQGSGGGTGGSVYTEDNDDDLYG
As usually defined, the inhibition is the change of the read-out against control, counted positive when it falls. As for `Nc1nnnn1/N=C/c1cc([N+](=O)[O-])ccc1O`, the inhibition was 1.03% (inactive).

`N#CC1=C(N)Oc2n[nH]c(CSc3ccccc3)c2C12C(=O)Nc1ccccc12` (configuration not stated): the inhibition is 7.12% (inactive).

For the compound `CN(C)[C@@H]1C(=O)C(C(N)=O)=C(O)[C@@]2(O)C(=O)C3=C(O)c4c(O)ccc(Cl)c4[C@@H](O)[C@H]3C[C@@H]12`, the inhibition is 23.4% (active).

With `O=C(C1=C(O)C(=O)N(CCOCCO)C1c1ccccn1)c1cccs1` (configuration not stated), the inhibition was 2.8% (inactive).

Regarding `CCSc1nc(-c2ccc(OC)cc2)cc(-c2ccc(OC)cc2)c1C#N`, the inhibition was 0.73% (inactive).

For the compound `COc1cc(C(=O)Nn2c(O)c(C3=c4ccccc4=NC3=O)sc2=S)ccc1O`, the inhibition was 4.86% (inactive).

On to `CN1C(=O)/C(=C\c2cc(Br)cs2)c2ccccc21`, for which the inhibition is 7.61% (inactive).

Regarding `COc1ccccc1CNC(=O)Cn1c(=O)oc2cc(Cl)ccc21`, the inhibition was -2.55% (inactive).

As to `NC(N)=N/N=C/c1ccc(Cl)c([N+](=O)[O-])c1`, the inhibition is 4.25% (inactive).

For `COc1ccc(-c2[nH]ncc2/C=N/NC(=O)c2cc(Br)ccc2O)c(OC)c1`, the inhibition was 19.8% (active).

Regarding `Cc1[nH][nH]c(=O)c1C(c1ccc2c(c1)OCO2)c1c(C)[nH][nH]c1=O`, the inhibition was -1.45% (inactive).

As to `CCN1C(=O)/C(=C2/Sc3ccccc3N2CCCS(=O)(=O)O)SC1=S`, the inhibition was 16.4% (active) and -0.77% (inactive).

Regarding `Cc1ccc(S(=O)(=O)CC(=O)Nc2c(C)n(C)n(-c3ccccc3)c2=O)cc1`, the inhibition was 0.73% (inactive).

For `[O-][n+]1onc2c1CCc1[nH]c(-c3ccccc3)nc1-2`, the inhibition is 37.3% (active).

As to `Cc1ccc2nc(-c3ccc(NC(=O)c4cccnc4)cc3)oc2c1`, the inhibition is -7.59% (inactive).

Turning to `CN1C(=O)C(CC(=O)Nc2ccccc2)S/C1=N/c1nccs1` (configuration not stated), the inhibition is 6.76% (inactive).

`Cc1cc(C)c2cc(CN(Cc3cccs3)Cc3nnnn3CC3CCCO3)c(=O)[nH]c2c1` (configuration not stated): the inhibition was -6.18% (inactive).

With `CC1CCCN(C(C(=O)Nc2ccc(C(C)C)cc2)c2ccc3c(c2)OCO3)C1` (configuration not stated), the inhibition is 15.3% (active).

Regarding `C/C=N/N(c1ccccc1)c1ccccc1`, the inhibition was 0.39% (inactive).

As for `Cc1cc(Nc2ccc(N3CCOCC3)cc2)c2cccc(C)c2n1`, the inhibition is 4.03% (inactive).

`CCCc1nc2c(c(=O)c3ccccc3n2C)c(=O)n1-c1cc(C)cc(C)c1`: the inhibition was 1.03% (inactive).

`Fc1ccccc1/C=C1\CCCC2=C1Nc1ncnn1C2c1ccccc1F` (configuration not stated): the inhibition is 3.82% (inactive).

On to `Cc1nnc2n1N=C(c1ccc3c(c1)NC(=O)CO3)CS2`, for which the inhibition is 4.3% (inactive).

For `O=C(N/N=C/c1ccc([N+](=O)[O-])o1)c1cccc(S(=O)(=O)N2CCOCC2)c1`, the inhibition was -1.08% (inactive).

As to `COC(=O)c1scc(C)c1NC(=O)CSc1ccc(Cl)cc1`, the inhibition was -1.74% (inactive).

`Cc1nc2cccnc2nc1C`: the inhibition was 5.4% (inactive).

Regarding `CC(C)Cn1c(N)c(C(=O)NCc2cccs2)c2nc3ccccc3nc21`, the inhibition is 4.74% (inactive).

In the case of `COc1ccccc1-n1c(SCC(=O)O)nc2sc3c(c2c1=O)CCC3`, the inhibition is -1.29% (inactive).

Regarding `C/C(CC(=O)Nc1ccc(Cl)cc1)=N\NC(=O)C(=O)NCCO`, the inhibition was 2.21% (inactive).

With `CCOC(=O)CCCN1CC(O)=C(c2nc3ccccc3s2)C1=N`, the inhibition was -8.77% (inactive).

`CCOc1cc(-c2cc(-c3ccc(OC)cc3)nc(N)c2C#N)ccc1O`: the inhibition is 2.46% (inactive).

For `Cc1nn(Cc2ccccc2)c2c1C(c1ccccc1)C(C#N)=C(N)O2` (configuration not stated), the inhibition is 10.6% (inactive).

Take `COCC(C)NCc1cc(Br)ccc1OC` (configuration not stated): the inhibition is 0.25% (inactive).

Regarding `O=C(Nc1cccc(F)c1)c1coc(=O)c(Br)c1`, the inhibition was -1.08% (inactive).

For `Cc1cccc(NC(=O)c2ccc([N+](=O)[O-])o2)c1`, the inhibition was 0.75% (inactive).

As to `COc1ccc(CCNS(=O)(=O)c2ccc(Cl)s2)cc1OC`, the inhibition is -7.85% (inactive).

As to `Cc1nn(-c2ccccc2)c2c1C(c1ccc(F)cc1)C(C#N)=C(N)O2` (configuration not stated), the inhibition was -4.19% (inactive).

With `CC1CCC(NC(=O)C2c3ccccc3C(=O)N2Cc2ccc3c(c2)OCO3)CC1` (configuration not stated), the inhibition was -6.03% (inactive).

Consider `CN(CC(=O)NCCc1ccccc1)S(=O)(=O)c1cnc[nH]1`, for which the inhibition was -2.11% (inactive).

With `CCOC(=O)CN1CCC(c2ccccc2)CC1`, the inhibition is -3.38% (inactive).

On to `O=C(COC(=O)c1c2c(nc3ccccc13)/C(=C\c1cccs1)CCC2)Nc1ccccc1Cl`, for which the inhibition was -4.57% (inactive).

As for `CCCCN1C(=O)/C(=C/C=C2/C=Cc3ccccc3N2CC)SC1=S`, the inhibition was 6.25% (inactive).

Take `COc1ccccc1-n1c(-c2cc(-c3ccco3)[nH]n2)n[nH]c1=S`: the inhibition is 6.44% (inactive).

For the compound `COc1ccc(C(C(=O)NC2CCCCC2)N(C(=O)CCl)c2ccccc2Cl)cc1` (configuration not stated), the inhibition was -0.41% (inactive).

For the compound `O=C(NCCCO)/C(=C\C=C\c1ccccc1)NC(=O)c1ccccc1Cl`, the inhibition is 6.57% (inactive).

For the compound `CCN(c1ccccc1)S(=O)(=O)c1ccc2[nH]c(=O)[nH]c2c1`, the inhibition was 5.66% (inactive).

On to `Oc1c(Cl)cc(Cl)c(Cl)c1Cc1c(O)c(Cl)cc(Cl)c1Cl`, for which the inhibition is 31.6% (active).

Take `Cc1ccc(C(=O)NC2CC(C)(C)NC(C)(C)C2)c(C)c1`: the inhibition is -2.82% (inactive).

In the case of `O=C(N/N=C/c1ccccc1O)/C(=C/c1ccccc1)CCO`, the inhibition was 2.01% (inactive).

On to `COc1ccc(C(C(=O)NC2CCCCC2)N(C(=O)Cc2c[nH]c3ccccc23)c2ccccc2)cc1OC` (configuration not stated), for which the inhibition was 14.6% (active).

Consider `CC(Sc1cccc[n+]1[O-])C(=O)Nc1cccc(S(=O)(=O)N2CCOCC2)c1` (configuration not stated), for which the inhibition is 4.59% (inactive).

Consider `Cc1c(NC(=O)CN2C(=O)C(=O)N(Cc3ccccc3)C2=O)c(=O)n(-c2ccccc2)n1C`, for which the inhibition is 1.04% (inactive).

As to `CCOc1ccc(C(c2c(C)[nH][nH]c2=O)c2c(C)[nH][nH]c2=O)cc1OCC`, the inhibition was -3.3% (inactive).

With `N=C1C(c2nc3ccccc3s2)=C(O)CN1NC(=O)c1ccc([N+](=O)[O-])cc1`, the inhibition is 28.3% (active).

Take `Cc1cc2nc3c(=O)n(Cc4ccccc4)c(=O)[nH]c3nc2cc1N`: the inhibition is 8% (inactive).

As to `Cc1cc(C)c2c(n1)nn1c(-n3ccnc3)cc(C)nc21`, the inhibition was 31.7% (active).

`CSc1ccccc1NC(=O)CN(C)CC(=O)Nc1cccc(Br)c1`: the inhibition is -6.18% (inactive).

As for `COCC(C)OC(=O)c1c(N)n(CCCN2CCOCC2)c2nc3ccccc3nc12` (configuration not stated), the inhibition was 4.25% (inactive).

For the compound `CCN1CCc2nc(NC(=O)c3cc(F)c(F)cc3Cl)sc2C1`, the inhibition is 4.45% (inactive).

In the case of `COc1ccc(CCNC(=O)CCCCn2c(=O)[nH]c3ccccc3c2=O)cc1OC`, the inhibition is 4.64% (inactive).

`CCC1CCCCN1S(=O)(=O)Cc1ccccc1Cl` (configuration not stated): the inhibition was 2.1% (inactive).

Take `Cc1cc(C)c2cc(CN(Cc3nnnn3Cc3ccc(F)cc3)C3CCCC3)c(=O)[nH]c2c1`: the inhibition is 28.6% (active).

Consider `O=[N+]([O-])c1cc([N+](=O)[O-])c2cccnc2c1O`, for which the inhibition is -0.5% (inactive).

On to `CCOC(=O)c1nnn(-c2nc(OC)nc(N(C)C)n2)c1-c1ccccc1`, for which the inhibition was -0.37% (inactive).

Take `N#Cc1ccsc1NC(=O)CN1CCN(S(=O)(=O)c2cc(Cl)ccc2Cl)CC1`: the inhibition is 1.72% (inactive).

Turning to `C#CCOCCOCCOCCNc1nc(N2CCN(C(=O)[C@H](Cc3ccc(O)cc3)n3cc(C(N)CC(C)C)nn3)CC2)nc(N2CCN(C(=O)[C@H](CCC(=O)O)n3cc(C(N)[C@H](C)CC)nn3)CC2)n1` (some centres not stated), the inhibition was -3.1% (inactive).

On to `O=C(CN1CCCCC1)Nc1ccccc1Cl`, for which the inhibition was -2.65% (inactive).
